Compound activity: PubChem, several laboratories
Only some compounds are listed: those with a hit (about 3.1% of all), similar ones and a draw of the others.
MEKK3 PB1 HTS – modulators (inhibitors or enhancers) of MEK5 binding to human MEKK3 PB1 domain; Q99759; binding response (% of control), % at 10 µM; actives 1.4% (n = 290,000); AID 1529; bead-based flow cytometry, Alexa488-MEK5 binding to MEKK3; actives lie on both sides; 0 = blocked by unlabeled MEK5, 100 = vehicle;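 active = binding response more than 3 SD above or below the average of its plate-row segment, actives on both sides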;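 also: Alexa488 bead fluorescence after subtracting the streptavidin-only scavenger bead signal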
UBC13 polyUb – inhibitors of human UBC13 polyubiquitin chain formation. P61088. TR-FRET. inhibition, % at 20 µM. actives 0.47% (n = 330,000). AID 485273; in the data active = inhibition above about 45%, passing the limit was not always enough
MEKK2 WT-MEK5 – raises or lowers MEK5 binding to wildtype human MEKK2 PB1 domain. bead flow cytometry, Alexa488-MEK5 binding to MEKK2 WT; actives lie on both sides. binding response (% of control), % at 10 µM. actives 1.1% (n = 290,000). AID 1531; in the data active = binding response below about 67% or above about 130%
PREPL inh – human PREPL enzyme inhibition. Q4J6C6. recombinant PREPL, fluorescence polarization activity-based probe. inhibition, % at 5.96 µM. actives 0.68% (n = 320,000); in the data active = inhibition above about 43%
Target sequence (Q4J6C6 whole entry, looked up): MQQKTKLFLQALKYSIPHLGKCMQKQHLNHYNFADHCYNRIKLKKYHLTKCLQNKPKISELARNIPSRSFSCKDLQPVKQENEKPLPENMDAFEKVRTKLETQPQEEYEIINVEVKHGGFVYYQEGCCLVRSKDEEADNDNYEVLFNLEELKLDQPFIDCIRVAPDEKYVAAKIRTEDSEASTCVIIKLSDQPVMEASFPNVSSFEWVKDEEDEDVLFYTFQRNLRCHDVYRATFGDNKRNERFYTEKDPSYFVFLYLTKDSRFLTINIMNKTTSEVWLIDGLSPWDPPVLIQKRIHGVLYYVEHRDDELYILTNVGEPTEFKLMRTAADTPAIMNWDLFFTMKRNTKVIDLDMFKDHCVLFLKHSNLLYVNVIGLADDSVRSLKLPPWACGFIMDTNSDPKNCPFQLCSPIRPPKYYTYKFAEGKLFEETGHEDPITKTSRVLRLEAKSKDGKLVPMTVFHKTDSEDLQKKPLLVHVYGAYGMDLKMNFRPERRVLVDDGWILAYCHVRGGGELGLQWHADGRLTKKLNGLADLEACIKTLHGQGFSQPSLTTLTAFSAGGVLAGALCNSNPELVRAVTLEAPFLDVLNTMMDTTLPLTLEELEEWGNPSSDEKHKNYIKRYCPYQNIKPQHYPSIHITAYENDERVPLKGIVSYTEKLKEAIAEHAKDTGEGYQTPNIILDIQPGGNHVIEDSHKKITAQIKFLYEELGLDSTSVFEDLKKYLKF
ATG4B inh – blocks human ATG4B protease cleavage of LC3 substrate. ATG4B cleavage of LC3-PLA2, NBD-HPC fluorescence, 1 h. AID 504462. inhibition, % at 8.33 µM. actives 0.51% (n = 340,000). Q9Y4P1; in the data active = inhibition above about 40%
MEKK2 mut-MEK5 – signal of MEK5 binding to mutant human MEKK2 PB1 domain | bead flow cytometry, Alexa488-MEK5 binding to MEKK2 mutant | percent response, % at 10 µM | actives 0.35% (n = 290,000); in the data active = percent response above about 24%, passing the limit was not always enough
MEKK2wt confirm – raises or lowers MEK5 binding to wildtype human MEKK2, retest; shares compounds with MEKK3 PB1 HTS; bead flow cytometry, Alexa488-MEK5 binding to MEKK2 WT; actives lie on both sides; binding response (% of control), % at 10 µM; actives 2.4% (n = 5,900); AID 1892; in the data active = binding response below about 16% or above about 210%; inactive = in between
MEKK2mut confirm – signal of MEK5 binding to mutant human MEKK2, retest; shares compounds with MEKK3 PB1 HTS; bead flow cytometry, Alexa488-MEK5 binding to MEKK2 mutant; percent response, % at 10 µM; actives 2% (n = 5,900); AID 1893; in the data active = percent response mostly above about 71%, no sharp cut-off; inactive = mostly below about 38%;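 also: higher means compound restores mutant binding toward wildtype level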
MEKK3-MEK5 inh – MEKK3-MEK5 PB1 inhibition, single concentration confirmation; shares compounds with MEKK3 PB1 HTS; bead flow cytometry, Alexa488-MEK5 binding to MEKK3; hits give low values; binding response (% of control), % at 10 µM; actives 1.8% (n = 5,900); AID 1894;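 active = binding response below 72% of control, or above a set upper limit, though filed actives all read lower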;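 also: lower values mean stronger disruption of MEK5 binding to MEKK3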
A number is an active result; i = inactive; ? = inconclusive; nt = no result shown; [ ] = another dose, or the depositor's remark.

SMILES | MEKK3 PB1 HTS | UBC13 polyUb | MEKK2 WT-MEK5 | PREPL inh | ATG4B inh | MEKK2 mut-MEK5 | MEKK2wt confirm | MEKK2mut confirm | MEKK3-MEK5 inh
Cc1noc(C)c1S(=O)(=O)N(C)C[C@H]1Oc2c(NC(=O)Nc3ccccc3)cccc2C(=O)N([C@H](C)CO)C[C@@H]1C | nt | i | nt | i | i | nt | nt | nt | nt
O=C1OC(/C=C/c2ccc(Cl)cc2)=NC/1=C/c1ccco1 | i | i | i | i | i | i | nt | nt | nt
CCOC(=O)c1cccc(C2=CC(=O)C[C@H](c3ccc(Cl)cc3)C2)c1 | nt | i | nt | i | i | nt | nt | nt | nt
COc1ccc(C2CC(c3cccs3)=NN2c2ccc(C=O)cc2)cc1 (stereo unspecified) | i | nt | 63[inhibitor] | i | i | i | i | i | i
O=C1/C(=C\c2ccc(-c3ccccc3Cl)o2)SC(=S)N1CC1CCCO1 (stereo unspecified) | 60[inhibitor] | i | 35[inhibitor] | i | i | i | i | i | i
O=C1Nc2ccc(F)cc2C12Nc1ccccc1-c1nnc(SCc3ccccc3)nc1O2 (stereo unspecified) | i | i | i | i | i | i | nt | nt | nt
COc1ccc(S(=O)(=O)N[C@@H](CC(C)C)C(=O)O)cc1 | 80[inhibitor] | i | i | i | i | i | i | i | i
Cc1ccccc1-c1nn(-c2ccc(F)cc2F)cc1CNCCN(C)C | i | i | 150 | i | i | i | i | i | i
CC(C)=CCC/C(C)=C/CCC(C)NCCN1CCNCC1 (stereo unspecified) | i | i | 224.0 | i | nt | 48.0 | nt | nt | nt
Cc1ccc2cc(C#N)c(SCC(=O)NCc3ccco3)nc2c1 | 2.0[inhibitor] | i | 2.0[inhibitor] | i | i | i | i | i | i
O=C(CN1C2=NCCN2c2ccccc21)c1ccc(Br)s1 | 142 | i | i | i | i | i | i | i | i
CC(=O)N1CCCc2cc(S(=O)(=O)N3CCCC(C)C3)ccc21 (stereo unspecified) | i | i | i | i | i | i | nt | nt | nt
CC(=O)Nc1ccc(S(=O)(=O)N(C)CC(=O)OC(C)C(=O)NC2CCCCC2)cc1 (stereo unspecified) | nt | i | nt | i | i | nt | nt | nt | nt
CC(=O)c1c(C)[nH]c(C(=O)CN2CCN(S(=O)(=O)c3ccccc3[N+](=O)[O-])CC2)c1C | nt | i | nt | i | i | nt | nt | nt | nt
CCCCn1c(O)c(/C=C/C=C/C=Nc2ccccc2)sc1=S | 21[inhibitor] | i | -5.0 | i | i | i | i | i | 35
O=C(c1cccs1)c1ccc(-c2cccs2)s1 | i | ? | 61[inhibitor] | i | i | i | i | i | i
Cn1c(-c2ccc(C(C)(C)C)cc2)n[nH]c1=S | 81[inhibitor] | i | i | i | i | i | i | i | i
O=C(O)/C=C\C(=O)Nc1ccc(Oc2ccccc2)cc1 | i | i | i | i | i | i | nt | nt | nt
CCCOc1ccc(C(=O)NCC(c2ccco2)N(C)C)cc1OC (stereo unspecified) | i | i | i | i | i | i | nt | nt | nt
Cc1cc(Nc2cccc(C(F)(F)F)c2)n2nc(C)nc2n1 | 1.0[inhibitor] | i | 0.0[inhibitor] | i | i | i | i | i | i
CCOc1ccc(-n2c(SCc3cc(=O)oc4cc(C)c(C(C)C)cc34)nnc2-c2cccnc2)cc1 | 128 | i | i | i | i | i | i | i | i
O=C(CN1C(=O)/C(=C\c2ccco2)SC1=S)Nc1ccc(O)cc1C(=O)O | i | i | i | i | i | i | nt | nt | nt
CC(C(=O)NCc1ccccc1)n1cc([N+](=O)[O-])cn1 (stereo unspecified) | i | i | i | i | i | i | nt | nt | nt
COc1ccc(CNc2nc(-c3cccnc3)nn2C(C)=O)cc1 | 5.0[inhibitor] | i | 7.0[inhibitor] | i | i | i | i | i | i
COc1ccc(-c2cc(C(=O)NC(C)c3ccccn3)c3ccccc3n2)cc1OC (stereo unspecified) | nt | i | nt | i | i | nt | nt | nt | nt
Cc1ccccc1C(=O)c1cccn1CC(=O)NCCN1CCN(c2cccc(C)c2C)CC1 | i | i | 144 | i | i | i | i | i | i
O=C(O)c1cccc(CSc2n[nH]c(-c3ccc(Cl)cc3Cl)n2)c1 | i | i | i | i | i | i | nt | nt | nt
